In PubChem BioAssay (NCI):
This is part of a sample that, as a whole, favours compounds with a hit. Of some 83,000 tested, about 20% had one in any assay.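 Cell lines were cultured in 96-well plates, exposed to a single compound concentration, and assessed for percent growth 48 hours later.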 The source made the active and inactive calls. Rule for the calls: active = growth percent below 10; inactive = the rest.

Key:
Test in all cases: NCI-60 one-dose screen, 48 h (100 = growth as untreated, 0 = no growth, -100 = all killed)
Conditions in all cases: 10 µM unless noted
DU-145 prostate = system: DU-145 prostate
K-562 leukemia = system: K-562 leukemia
MDA-MB-231 breast = system: MDA-MB-231 breast
RXF 393 renal = system: RXF 393 renal
SF-268 CNS = system: SF-268 CNS
SF-295 CNS = system: SF-295 CNS
SF-539 CNS = system: SF-539 CNS
UACC-257 melanoma = system: UACC-257 melanoma
HCT-15 colon = system: HCT-15 colon
HT29 colon = system: HT29 colon
SNB-75 CNS = system: SNB-75 CNS
SNB-19 CNS = system: SNB-19 CNS
U251 CNS = system: U251 CNS
PC-3 prostate = system: PC-3 prostate
SK-MEL-5 melanoma = system: SK-MEL-5 melanoma
UACC-62 melanoma = system: UACC-62 melanoma
SK-MEL-28 melanoma = system: SK-MEL-28 melanoma
M14 melanoma = system: M14 melanoma
LOX IMVI melanoma = system: LOX IMVI melanoma
MALME-3M melanoma = system: MALME-3M melanoma

Measured: growth

CC(=O)c1ccc2c(c1)CCN2
inactive: DU-145 prostate 104% | K-562 leukemia 111% | MDA-MB-231 breast 96.1% | RXF 393 renal 107% | SF-268 CNS 98.9% | SF-295 CNS 125% | SF-539 CNS 101% | UACC-257 melanoma 104% | HCT-15 colon 105% | HT29 colon 101% | SNB-75 CNS 93.1% | SNB-19 CNS 98.3% | U251 CNS 97.1% | PC-3 prostate 98.6% | SK-MEL-5 melanoma 105% | UACC-62 melanoma 102% | SK-MEL-28 melanoma 109%

Nc1nc(N)c(-c2ccc(Cl)cc2)c(/C=C/c2ccc([N+](=O)[O-])cc2)n1
inactive: DU-145 prostate 87.2% | K-562 leukemia 19.4% | MDA-MB-231 breast 95.4% | RXF 393 renal 74.7% | SF-268 CNS 79.3% | SF-295 CNS 51.5% | SF-539 CNS 93.5% | UACC-257 melanoma 66.3% | M14 melanoma 63.6% | HCT-15 colon 66.3% | HT29 colon 63.8% | SNB-75 CNS 78.3% | U251 CNS 82.9% | PC-3 prostate 32.4% | SK-MEL-5 melanoma 79.6% | UACC-62 melanoma 83.1% | LOX IMVI melanoma 60.6%

Cc1c(C(=O)O)nnn1-c1nccs1
inactive: DU-145 prostate 104% | MALME-3M melanoma 102% | MDA-MB-231 breast 91.6% | RXF 393 renal 112% | SF-268 CNS 102% | SF-295 CNS 101% | SF-539 CNS 92% | UACC-257 melanoma 80.8% | HCT-15 colon 98% | HT29 colon 89.7% | SNB-75 CNS 81.8% | SNB-19 CNS 98.1% | U251 CNS 92.1% | PC-3 prostate 89.4% | SK-MEL-5 melanoma 99.6% | UACC-62 melanoma 96.2% | LOX IMVI melanoma 96.7% | SK-MEL-28 melanoma 108%

C[C@@H]1CC[C@@H]2[C@@H]1[C@H](OC(=O)/C=C/c1ccccc1)[C@]1(CCCOCCOCCOCCOC(=O)CCCC[C@@H]3SC[C@@H]4NC(=O)N[C@@H]43)C[C@@H](OC(=O)CO)[C@@]2(C)O1
inactive: DU-145 prostate 103% | MALME-3M melanoma 99.6% | MDA-MB-231 breast 106% | RXF 393 renal 108% | SF-268 CNS 102% | SF-295 CNS 107% | SF-539 CNS 103% | UACC-257 melanoma 109% | HCT-15 colon 106% | HT29 colon 98.1% | SNB-75 CNS 88.8% | SNB-19 CNS 106% | U251 CNS 105% | PC-3 prostate 97.7% | SK-MEL-5 melanoma 105% | UACC-62 melanoma 102% | LOX IMVI melanoma 106% | SK-MEL-28 melanoma 108%

CC(=O)c1sc(-c2ccccc2)cc1N
inactive: DU-145 prostate 102% | MALME-3M melanoma 112% | MDA-MB-231 breast 99.6% | RXF 393 renal 107% | SF-268 CNS 104% | SF-295 CNS 99.7% | SF-539 CNS 97.1% | UACC-257 melanoma 90.6% | HCT-15 colon 95.2% | HT29 colon 88.7% | SNB-75 CNS 99.5% | SNB-19 CNS 94.5% | U251 CNS 82.7% | PC-3 prostate 90.8% | SK-MEL-5 melanoma 95.7% | UACC-62 melanoma 91% | LOX IMVI melanoma 104% | SK-MEL-28 melanoma 108%

C[C@@H]1CC[C@@H]2[C@@H]1[C@H](OC(=O)/C=C/c1ccccc1)[C@]1(C3CCCCC3)C[C@@H](NC(=O)CO)[C@@]2(C)O1
inactive: DU-145 prostate 107% | MALME-3M melanoma 99.2% | MDA-MB-231 breast 102% | RXF 393 renal 53.2% | SF-268 CNS 97.4% | SF-295 CNS 112% | SF-539 CNS 100% | UACC-257 melanoma 110% | HCT-15 colon 99% | HT29 colon 86% | SNB-75 CNS 85% | SNB-19 CNS 104% | U251 CNS 111% | PC-3 prostate 94% | SK-MEL-5 melanoma 104% | UACC-62 melanoma 97% | LOX IMVI melanoma 100% | SK-MEL-28 melanoma 98.8%

O=C(CCCCCCCn1cc(-c2cccnc2)nn1)Nc1ccccc1-c1ccccc1
active: SF-295 CNS -15.9% | SF-539 CNS -7.88%
inactive: DU-145 prostate 37.2% | K-562 leukemia 23.7% | MDA-MB-231 breast 59.6% | RXF 393 renal 80.4% | SF-268 CNS 63.8% | UACC-257 melanoma 65.6% | M14 melanoma 17.3% | HCT-15 colon 24.1% | HT29 colon 39% | SNB-75 CNS 92.3% | U251 CNS 31.1% | PC-3 prostate 49.3% | SK-MEL-5 melanoma 30.5% | UACC-62 melanoma 60.6% | LOX IMVI melanoma 57.3%

COc1cc(NC(=O)c2cc(O)c(CC=C(C)C)c(O)c2)cc2c1O[C@]1(C)CC[C@@H](O)C(C)(C)[C@H]1C2
active: RXF 393 renal -23.6% | SF-295 CNS -49.6% | SF-539 CNS -34.6% | HT29 colon 5.24% | SNB-75 CNS -7.48% | SK-MEL-5 melanoma -20.3% | UACC-62 melanoma -13.3%
inactive: DU-145 prostate 42.8% | MALME-3M melanoma 43.9% | MDA-MB-231 breast 32.8% | SF-268 CNS 42% | UACC-257 melanoma 36.3% | HCT-15 colon 34.3% | SNB-19 CNS 44.9% | U251 CNS 13.4% | PC-3 prostate 21.5% | LOX IMVI melanoma 12.7% | SK-MEL-28 melanoma 18.8%

N#Cc1cnn2c(-c3ccc(Cl)cc3)nc(NC3CC3)nc12
inactive: DU-145 prostate 88.8% | MALME-3M melanoma 125% | MDA-MB-231 breast 101% | RXF 393 renal 93.7% | SF-268 CNS 84.4% | SF-295 CNS 89.8% | SF-539 CNS 89.2% | UACC-257 melanoma 111% | M14 melanoma 108% | HCT-15 colon 90.1% | HT29 colon 88.8% | SNB-75 CNS 87.7% | SNB-19 CNS 86.6% | U251 CNS 97.3% | PC-3 prostate 95% | SK-MEL-5 melanoma 95.3% | UACC-62 melanoma 85.6% | LOX IMVI melanoma 99% | SK-MEL-28 melanoma 113%

C[C@]12CCC(=O)C[C@H]1CC[C@@H]1[C@@H]2CC[C@@]2(C)[C@H]1CC[C@]2(O)C(=O)CO
inactive: DU-145 prostate 108% | K-562 leukemia 114% | MDA-MB-231 breast 99.6% | RXF 393 renal 108% | SF-268 CNS 96% | SF-295 CNS 113% | SF-539 CNS 103% | UACC-257 melanoma 129% | HCT-15 colon 104% | HT29 colon 99.4% | SNB-75 CNS 94.4% | SNB-19 CNS 108% | U251 CNS 121% | PC-3 prostate 102% | SK-MEL-5 melanoma 104% | UACC-62 melanoma 102% | SK-MEL-28 melanoma 108%
